These results are taken from PubChem BioAssay (Tox21).

Values joined by “and” are separate entries in the source; they are usually repeats but may differ in a detail not shown here. Identical values can stand only once. Records with an inconclusive call do not appear. Active and inactive are the calls of the source. Calls come from the whole dose curve; as a rule, active = well fitted activation curve with a large enough effect in the repeat runs; inconclusive = weak or mixed curves; inactive = flat fitted curve, though single readings scatter.
% is set by controls: 0 for no effect and ±100 for the full control effect; potency is the fitted concentration of half-maximal effect.

The nature of the experiment: A CellTox Green Cytotoxicity Assay to monitor cytotoxicity in HEK293 cells - 32 hour (AID 1224881). Note: nearly all actives have a fitted effect of over 40% in size. The note with it: CellTox Green fluorescence; series mostly up to 76.8 µM; cytotoxicity increase: at the top concentration. An excerpt: National Center for Advancing Translational Sciences [NCATS]
NIH Chemical Genomics Center [NCGC]
U.S. Environmental Protection Agency [EPA]
National Institutes of Environmental Health Sciences [NIEHS]
National Toxicology Program [NTP]
Cell-based models are critical for drug discovery. Determining the natural cytotoxic effects resulting from test compounds is an essential research activity. A CellTox Green Cytotoxicity Assay to monitor cytotoxicity in real time of continues cell culture during 40 hours of the compound treatment was used to screen Tox21 10K library compounds in Hek293 cells. CellTox Green Cytotoxicity Assay is a nonlytic, homogeneous, biofluorescent method to measure cytotoxicity in cell culture after experimental manipulation. The assay system uses a proprietary asymmetric cyanine dye that is excluded from viable cells but preferentially stains the dead cell's DNA. […] Viable cells produce no appreciable increases in fluorescence. Therefore, the fluorescence signal produced by the binding interaction with dead cell DNA is proportional to cytotoxicity.
The mixture of Hek293 cell suspension and reagents were dispensed at 600cells/6 ul/well in 1536-well tissue culture treated black solid bottom plates using a Multidrop dispenser. After the assay plates were incubated at a 37 C/5% CO2 incubator for 5 hours, 23 nL of compounds dissolved in DMSO, positive and negative controls was transferred to the assay plate by a pintool work station. The plates were incubated at 37 C for 40 hours. The fluorescence intensity were measured at 0h, 8h, 16h, 24h, 32h and 40h time points using ViewLux plate reader during compound treatment.
For `N#Cc1cc([N+](=O)[O-])ccc1N`, the “cytotoxicity increase” value was -10.8% (inactive).

Consider `O=[N+]([O-])c1c(Cl)c(Cl)cc(Cl)c1Cl`, for which the Potency was 43.6 µM (active).

As for `Cc1ccc(N(SC(F)(Cl)Cl)S(=O)(=O)N(C)C)cc1`, the Potency is 5.49 µM (active).

As to `CN1CSC(=S)N(C)C1`, the Potency was 6.13 µM (active) and 9.75 µM (active).

As for `CCN(CC)C(=O)Cl`, the “cytotoxicity increase” value is 7.2% (inactive).

As to `CCOC(=O)C(O)(c1ccc(Cl)cc1)c1ccc(Cl)cc1`, the Potency was 44.1 µM (active).

For the compound `Oc1c(I)cc(I)cc1I`, the “cytotoxicity increase” value is 0.654% (inactive).

Turning to `O=S(=O)(C(Cl)(Cl)Cl)C(Cl)(Cl)Cl`, the Potency was 19.5 µM (active).

Take `Cc1ccc2nc3sc(=O)sc3nc2c1`: the cytotoxicity increase was -11.5% [at 15.8 µM] (inactive).

Consider `COc1cc(OC)c(OC)cc1C=O`, for which the “cytotoxicity increase” value was -12.3% (inactive).

As for `Clc1ccccc1-c1ccccc1Cl`, the Potency is 31.4 µM (active).

On to `C[C@]12CC[C@@H](O)C[C@@H]1CC[C@@H]1[C@@H]2CC[C@]2(C)C(=O)CC[C@@H]12`, for which the Potency is 54.9 µM (active).

Take `OC(Cc1ccccc1Cl)(Cn1[nH]cnc1=S)C1(Cl)CC1` (stereo not given): the “cytotoxicity increase” value is -37.5% (inactive).

For `COc1ccc(C(c2ccc(OC)cc2)C(Cl)(Cl)Cl)cc1`, the “cytotoxicity increase” value is 11.5% (inactive).

`Nc1ccc([N+](=O)[O-])cc1`: the Potency was 38.9 µM (active).

For the compound `OCC(c1ccc(Cl)cc1)c1ccc(Cl)cc1`, the Potency was 38.9 µM (active).

`O=C(c1ccccc1)C(Cl)Cl`: the Potency was 34.7 µM (active).

As for `O=C1C(I)=CC(=C(c2cc(I)c(O)c(I)c2)c2ccccc2C(=O)O)C=C1I`, the “cytotoxicity increase” value was -0.248% [at 35.3 µM] (inactive).

Take `ClC1=C(Cl)[C@]2(Cl)[C@@H]3[C@@H](Cl)[C@H]4O[C@H]4[C@@H]3C1(Cl)C2(Cl)Cl`: the Potency is 54.9 µM (active).

Consider `CC1COC(Cn2cncn2)(c2ccc(Oc3ccc(Cl)cc3)cc2Cl)O1` (stereo not given), for which the “cytotoxicity increase” value is 14.2% (inactive).
